Compound activity (PubChem)
Shown is part of a subset that was picked to be rich in hits.
VDR inh = vitamin D3 receptor (human) inhibition. P11473. VDR-SRC2-3 peptide fluorescence polarization, 2 h. Potency, µM, for inactives: max response, negative = inhibition, actives largely listed as inhibitors. actives 0.93% (n = 400,000); note: % is set by controls: 0 for no effect and ±100 for the full control effect
Target sequence (P11473 whole entry, looked up): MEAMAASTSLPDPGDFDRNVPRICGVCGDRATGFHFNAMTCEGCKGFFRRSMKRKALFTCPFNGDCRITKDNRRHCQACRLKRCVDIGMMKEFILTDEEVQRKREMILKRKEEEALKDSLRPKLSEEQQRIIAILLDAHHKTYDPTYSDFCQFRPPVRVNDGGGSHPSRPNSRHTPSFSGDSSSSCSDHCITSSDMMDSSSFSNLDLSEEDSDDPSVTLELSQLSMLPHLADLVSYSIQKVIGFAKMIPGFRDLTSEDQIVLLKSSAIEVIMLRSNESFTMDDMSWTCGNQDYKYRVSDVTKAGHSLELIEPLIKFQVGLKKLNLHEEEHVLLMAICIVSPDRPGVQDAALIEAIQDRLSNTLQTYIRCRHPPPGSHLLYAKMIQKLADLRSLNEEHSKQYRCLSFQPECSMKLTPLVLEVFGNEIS
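Signal is fluorescence polarization, reporting how far test compounds block the interaction of VDR with the SRC2-3 coregulator peptide after a 2 h room-temperature incubation.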
Sfp inh = blocks B. subtilis Sfp PPTase activity. actives 3.5% (n = 310,000). Potency, µM, for the others: largest response in the series, negative = inhibition, most hits filed as inhibitors. Biochemical Sfp PPTase activity, qHTS. AID 1490. Q9F4F7;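 note: the enzyme is Sfp with the accession as filed and its product quenches rhodamine fluorescence; 0% = enzyme reaction without inhibitor and -100% = no enzyme wells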
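After 15 min at room temperature with compound, 15 nM Sfp received 5 uM rhodamine-CoA plus 12.5 uM BHQ-2-ybbR (50 mM Hepes pH 7.6, 10 mM MgCl2). Rate came from the fluorescence difference over 30 min, ex 525/em 598 nm.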
GRP78 ERSR act = ER stress response induction in glioma; U87-MG GRP78 promoter luciferase reporter, 16 h; Potency, µM, for the others: top-dose activation, actives largely listed as activators; actives 0.02% (n = 420,000); AID 602332; note: series mostly up to about 76 µM; % of control where 0% means no effect; nearly all actives have a fitted effect of over 35% in size
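Stably transfected U87-MG human glioma cells carrying a GRP78-based luminescent sensor were seeded at 1000 cells/well, pin-dosed with compounds and incubated 16 h. Luciferase reagent was then added, and end-point luminescence was read after 10 min at room temperature.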
ALOX12 inh = ALOX12 (human) lipoxygenase inhibition; Potency, µM (top dose mostly 108 µM), for the others: top-dose activity change, negative = inhibition, usual class: inhibitors; purified 12hLO, xylenol orange hydroperoxide absorbance; actives 1.1% (n = 580,000); AID 1671190; note: % is set by controls: 0 for no effect and ±100 for the full control effect
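Purified human 12hLO at 150 nM in 25 mM Hepes, 0.01% Triton X-100, pH 7.0, preincubated 15 min at room temperature with compound. Reaction started with 40 uM arachidonic acid, 30 min at room temperature. Hydroperoxide measured by Fe-xylenol orange, 573/405 nm absorbance ratio.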
G9a inh = blocks human histone lysine methyltransferase G9a | Potency, µM (titrated, usually from 102 µM), without a hit: at the top dose activity, negative = inhibition, actives largely listed as inhibitors | actives 8.8% (n = 350,000) | G9a H3K9 monomethylation, AlphaScreen, 2 h; note: % is set by controls: 0 for no effect and ±100 for the full control effect; nearly all actives have a fitted effect of over 75% in size
Target sequence (Q96KQ7 913-1193 limits assumed): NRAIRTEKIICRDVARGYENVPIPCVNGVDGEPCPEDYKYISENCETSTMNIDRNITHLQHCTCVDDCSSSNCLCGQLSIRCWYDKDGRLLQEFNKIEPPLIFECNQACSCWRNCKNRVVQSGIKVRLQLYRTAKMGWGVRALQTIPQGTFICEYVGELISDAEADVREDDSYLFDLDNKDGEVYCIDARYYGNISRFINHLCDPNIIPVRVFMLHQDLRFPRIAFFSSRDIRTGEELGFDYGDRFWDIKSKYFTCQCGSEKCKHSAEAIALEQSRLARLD
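Compounds were preincubated with 20 nM G9a for 15 min, after which biotinylated H3K9 peptide (500 nM) and SAM (20 uM) started a 2 h room-temperature reaction. Monomethylated product was quantified by antibody-based AlphaScreen chemiluminescence.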
* = called active by the depositor; [ ] = dose if it differs, or a comment. Calls come from the whole dose curve; as a rule, active = well fitted curve in the direction sought with a large enough effect; inconclusive = small, poorly fitted or top-dose-only effect, or another doubt; inactive = no such curve, though single readings can be large; an effect the other way counts as inactive or inconclusive. Potency is the fitted concentration of half-maximal effect.

How did C/C(=N/Nc1ccc([N+](=O)[O-])cc1[N+](=O)[O-])C(C)(C)C do in these assays?
ALOX12 inh: -20%

What do the screens show for `N#CC(C(=O)c1ccco1)c1ccccn1` (stereo unspecified)?
VDR inh: 3%; Sfp inh: 19%; GRP78 ERSR act: 6%; ALOX12 inh: 14%; G9a inh: 35µM*

What do the screens show for `C/C(=N\NC(=O)c1cccs1)c1cccc(C)c1`?
ALOX12 inh: 8%

Results for Cc1ccc(S(=O)(=O)NCCc2cccc3cccnc23)cc1 ?
ALOX12 inh: -1%

How did Cc1ccc(CN2CCSc3ccc(C(=O)N4CCN(c5ccccc5)CC4)cc32)cc1 do in these assays?
VDR inh: -11%; GRP78 ERSR act: -2%; ALOX12 inh: -12%; G9a inh: 18µM*

What do the screens show for `CCCCN1CCC(n2c(=O)[nH]c3ccccc32)CC1`?
VDR inh: -7%; GRP78 ERSR act: -3%; G9a inh: 9.5µM*

How did CN1CCCCC1CC(=O)O (stereo unspecified) do in these assays?
ALOX12 inh: -5%

Results for O=c1[nH]c(Cc2cccs2)nc2scc(-c3ccc(Cl)cc3)c12 ?
VDR inh: -4%; Sfp inh: 9%; GRP78 ERSR act: 0%; ALOX12 inh: -17%

How did COc1ccccc1COC(=O)N/C=C/c1ccco1 do in these assays?
VDR inh: -25%; Sfp inh: inconclusive; GRP78 ERSR act: -4%; ALOX12 inh: 50µM*; G9a inh: 20µM*

How did O=C1/C(=C\c2ccco2)SC(=S)N1c1ccc(O)cc1 do in these assays?
VDR inh: -4%; Sfp inh: 16µM*; GRP78 ERSR act: -5%; ALOX12 inh: inconclusive; G9a inh: 40µM*

What do the screens show for `COc1cc(NS(=O)(=O)c2ccc(NC(=S)NC(=O)c3sc4ccccc4c3Cl)cc2)nc(OC)n1`?
VDR inh: -12%; Sfp inh: 50µM*; GRP78 ERSR act: -1%; ALOX12 inh: -24%; G9a inh: inconclusive

Results for COc1ccc(-c2nc(C#N)c(NCCc3ccc(F)cc3)o2)cc1 ?
ALOX12 inh: -2%

What do the screens show for `COc1c(C)cc(NC(=O)c2ccc3c(c2)NC(=O)CO3)cc1C`?
VDR inh: -4%; Sfp inh: 11%; GRP78 ERSR act: 7%; ALOX12 inh: -4%; G9a inh: -2%

What do the screens show for `COc1ccccc1NC(=O)c1cc2cc(Br)ccc2oc1=N`?
VDR inh: 89µM*; Sfp inh: inconclusive; GRP78 ERSR act: 0%; ALOX12 inh: 67%; G9a inh: -1%

What do the screens show for `CCCCN(C(=O)c1ccc2c(c1)OCCO2)c1c(N)n(CC(C)C)c(=O)[nH]c1=O`?
VDR inh: -12%; GRP78 ERSR act: -3%; ALOX12 inh: -11%; G9a inh: 45µM*

What do the screens show for `Cc1ccc(NC(=O)CNc2ccccc2N2CCCC2=O)cc1S(=O)(=O)N1CCOCC1`?
VDR inh: -4%; GRP78 ERSR act: -4%; ALOX12 inh: inconclusive; G9a inh: 45µM*

What do the screens show for `CCOc1ccc(-c2[nH]ncc2-c2ccc(Br)cc2)c(O)c1`?
ALOX12 inh: 28µM*

Results for CN1CCc2c([nH]c3ccccc23)C12CCN(C(=O)c1ccccc1)CC2 ?
ALOX12 inh: 8%

What do the screens show for `COc1ccc(Nc2nc(C(=O)N3CCc4cc(OC)c(OC)cc4C3)cs2)cc1`?
VDR inh: 13%; Sfp inh: -10%; GRP78 ERSR act: -4%; ALOX12 inh: -4%; G9a inh: 45µM*

What do the screens show for `O=S(=O)(NC(c1ccccc1)c1ccccn1)c1cccs1` (stereo unspecified)?
ALOX12 inh: 5%

What do the screens show for `COCCNc1nc2nonc2nc1N1C[C@H]2CC[C@H]1C2`?
VDR inh: -1%; Sfp inh: -1%; GRP78 ERSR act: 4%; ALOX12 inh: 412%; G9a inh: 79µM*

How did CCCOc1ccc(/C=C2\SC(=S)N(CC3CCCO3)C2=O)cc1 (stereo unspecified) do in these assays?
VDR inh: -14%; Sfp inh: -2%; GRP78 ERSR act: -3%; ALOX12 inh: -5%; G9a inh: 3.5µM*

What do the screens show for `C=C(C)CNC(=S)N/N=C(\C)c1cccc(NC(C)=O)c1`?
VDR inh: -3%; Sfp inh: -6%; GRP78 ERSR act: 15%; ALOX12 inh: inconclusive; G9a inh: 9%

How did Cc1n[nH]c(C)c1Sc1ccccc1N=Cc1cc([N+](=O)[O-])ccc1O do in these assays?
Sfp inh: -5%; G9a inh: 10µM*

How did O=C1COc2ccc(C(=O)CSc3nnc(-c4cccs4)n3Cc3ccccc3)cc2N1 do in these assays?
VDR inh: -7%; Sfp inh: -10%; GRP78 ERSR act: -6%; ALOX12 inh: 0%; G9a inh: inconclusive

How did Cc1cc(C)nc(SCNC(=O)c2ccc(F)cc2)n1 do in these assays?
VDR inh: -4%; Sfp inh: 50µM*; GRP78 ERSR act: 2%; ALOX12 inh: -2%; G9a inh: inconclusive

How did CCN1CCN(CCCN(Cc2ccco2)C(=S)Nc2cc(Cl)ccc2C)CC1 do in these assays?
VDR inh: -16%; Sfp inh: -87%; GRP78 ERSR act: 0%; ALOX12 inh: 0%; G9a inh: 28µM*

What do the screens show for `C(=N\n1cnnc1)/c1cn(Cc2ccccc2)c2ccccc12`?
VDR inh: 6%; Sfp inh: 0%; GRP78 ERSR act: -5%; ALOX12 inh: 20%; G9a inh: 4%[59 µM]

What do the screens show for `CC(C)c1ccccc1NC(=O)c1nn(C)c(=O)c2ccccc12`?
ALOX12 inh: -14%

What do the screens show for `O=C(c1ccc(S(=O)(=O)N2CCOCC2)cc1)N(c1ccc(Cl)cc1)C1C=CS(=O)(=O)C1` (stereo unspecified)?
ALOX12 inh: -1%

How did Cc1ccc(C2/C(=C(/O)c3cnn(-c4ccccc4)c3C)C(=O)C(=O)N2CCN2CCOCC2)o1 (stereo unspecified) do in these assays?
VDR inh: 4%; Sfp inh: 50µM*; GRP78 ERSR act: 8%; ALOX12 inh: inconclusive; G9a inh: inconclusive

What do the screens show for `O=C(/C=N/O)NCc1cccnc1`?
VDR inh: 2%; Sfp inh: 8%; GRP78 ERSR act: -3%; ALOX12 inh: 10%; G9a inh: inconclusive

What do the screens show for `CC(C)c1ccc(S(=O)(=O)N(C)CC2CCOCC2)cc1`?
ALOX12 inh: 10%

What do the screens show for `O=C(N[C@@H](Cc1ccccc1)C(=O)O)c1cccnc1`?
VDR inh: -4%; Sfp inh: 11%; GRP78 ERSR act: -5%; ALOX12 inh: -16%; G9a inh: 50µM*

Results for CN1CCN(NS(=O)(=O)c2cccs2)CC1 ?
VDR inh: -20%; Sfp inh: 1%; GRP78 ERSR act: -4%; ALOX12 inh: 0%; G9a inh: 1.4µM*

What do the screens show for `COc1cccc(CN2CCC3(CC2)C(OC)CN3c2cccc(F)c2)n1` (stereo unspecified)?
ALOX12 inh: 67%
